# In PubChem BioAssay (NCI):
# This is part of a sample that, as a whole, favours compounds with a hit. Of some 83,000 tested, about 20% had one in any assay.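 The endpoint reported here, percent growth, reads 100 for growth as untreated, 0 for no net growth and -100 for all cells dead.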 Unmarked numbers belong to inactive results. The source made the active and inactive calls. How the source made its calls: active means growth percent below 10; inactive means the rest.
# Key:
# Test in all cases: NCI-60 one-dose screen, 48 h (100 = growth as untreated, 0 = no growth, -100 = all killed)
# Details in all cases: 10 µM unless noted
# NCI-H23 lung = test system: NCI-H23 lung
# NCI-H226 lung = test system: NCI-H226 lung
# NCI-H322M lung = test system: NCI-H322M lung
# HOP-62 NSCLC = test system: HOP-62 NSCLC
# NCI-H460 lung = test system: NCI-H460 lung
# HOP-92 NSCLC = test system: HOP-92 NSCLC
# NCI-H522 lung = test system: NCI-H522 lung
# A549/ATCC NSCLC = test system: A549/ATCC NSCLC
# 786-0 renal = test system: 786-0 renal
# COLO 205 colon = test system: COLO 205 colon
Structure (SMILES),growth (NCI-H23 lung),growth (NCI-H226 lung),growth (NCI-H322M lung),growth (HOP-62 NSCLC),growth (NCI-H460 lung),growth (HOP-92 NSCLC),growth (NCI-H522 lung),growth (A549/ATCC NSCLC),growth (786-0 renal),growth (COLO 205 colon)
COc1ccc(/C=N/NC(=O)Cn2nnc3ccccc32)cc1,101%,96.4%,89.1%,99.9%,96.6%,104%,90.9%,96.5%,103%,109%
N=C(N)c1ccc(-c2ccc(-c3ccc(Cl)cc3Cl)s2)nc1,85.2%,91.7%,60.9%,90.7%,-60.1% (active),84.2%,29%,33.1%,85.4%,-27.1% (active)
CC(=O)c1c(/C=C/c2ccc(C)cc2)c2ccccc2[nH]c1=O,86.5%,63%,91.2%,89.4%,91.3%,73.1%,84.6%,85.4%,97.8%,105%
CCN1CCN(C(=O)[C@]23CC[C@@H](C)[C@H](C)[C@@H]2C2=CC[C@@H]4[C@@]5(C)C/C(=C/c6ccncc6)C(=O)C(C)(C)[C@@H]5CC[C@@]4(C)[C@]2(C)CC3)CC1,20.8%,24.7%,53.2%,33.2%,-6.85% (active),45.2%,23.4%,25.5%,19.6%,-15.6% (active)
O=C(c1ccc(F)cc1)C1CCN(CCn2c(=O)[nH]c3ccccc3c2=O)CC1,99.6%,97.8%,105%,108%,122%,87.8%,82.9%,107%,97%,103%
CN1C(=O)N(C)C2C1NN=c1s/c(=C\c3ccccc3F)c(=O)n12 (stereo not given),33.1%,57.8%,37.3%,32.9%,3.14% (active),76.8%,-8.56% (active),21%,36%,8.94% (active)
CCN1CCN(c2cc(C(=O)Nc3cccc(Nc4ccc5c(OC)cccc5n4)c3)cc(C(F)(F)F)c2)CC1,44.5%,45.1%,26.2%,5.17% (active),-48.7% (active),-3.85% (active),-45.2% (active),21.1%,-70.1% (active),-77.1% (active)
O=S(=O)(c1ccc(NCSc2nc3ccccc3s2)cc1)c1ccc(NCSc2nc3ccccc3s2)cc1,102%,87.8%,103%,66.4%,104%,70.7%,69.7%,91.1%,99.6%,97.1%
CC1OC(C(=O)N2CCN(CCO)CC2)CC1COC1CCCCC1 (stereo not given),94% [50 µM],84.3% [50 µM],90.9% [50 µM],85.7% [50 µM],100% [50 µM],87% [50 µM],93.2% [50 µM],94.2% [50 µM],109% [50 µM],105% [50 µM]
COc1ccc(CNc2c3ccccc3nc3ccccc23)cc1OC,15.1%,27.9%,29.8%,34.5%,6.17% (active),-9.67% (active),18.2%,16.3%,25.4%,5.3% (active)
CCN(CC)CCN1C(=O)c2c(c(C)c3c(oc4cc(OC)ccc43)c2C)C1=O,95.9%,27.8%,85.3%,95.9%,44.7%,100%,91.9%,104%,-74% (active),99.1%
COc1ccc(C(=O)/C=C/Nc2cc(-c3ccccc3)nn2-c2ccccc2)cc1,90%,79.8%,93.2%,102%,98%,80.8%,82.7%,91.4%,89%,110%
Cc1c(C(=O)C(SC(=S)N2CCOCC2)SC(=S)N2CCOCC2)nnn1-c1ccc([N+](=O)[O-])cc1,108%,89.4%,98.7%,94.5%,98.8%,92.9%,80.3%,96.5%,98.6%,86.5%
Cc1ccc2c(c1)CC(O)CC1C(=O)N(CCO)CC(=O)N21 (stereo not given),99.3%,95.9%,105%,101%,109%,124%,82.5%,76.6%,104%,110%
C=C(c1ccc(OC)c(/C=C/C(=O)c2cc(OC)c(OC)c(OC)c2)c1)c1cc(OC)c(OC)c(OC)c1,-33.2% (active),-38% (active),17.9%,11.5%,-30.6% (active),40.2%,-19.3% (active),9.3% (active),-64.3% (active),-13.6% (active)
O=C(Nc1ncc(Cc2ccccc2)s1)c1ccc2c(c1)OCCO2,30.8%,12.8%,50.1%,25.5%,5.11% (active),57.8%,-3.58% (active),16.6%,33.1%,-13.3% (active)
CC(C)n1nc(-c2ccc3oc(N)nc3c2)c2c(N)ncnc21,2.3% (active),-28.2% (active),-7.33% (active),-25.5% (active),5.28% (active),-40% (active),2.22% (active),-6.71% (active),-36.7% (active),-3% (active)
CCCCCCCCOC(=O)c1c(C)[nH]c(/C=C2\N=C(c3ccc[nH]3)C=C2OC)c1C,3.19% (active),9.15% (active),26%,12.7%,10.2%,-12.5% (active),4.04% (active),-10.9% (active),-40.1% (active),-33.7% (active)
O=C1C(Nc2ccc(Br)cc2)=C(I)C(=O)c2ncccc21,10.6%,87.3%,84.4%,42.1%,23.3%,-82.6% (active),-46.2% (active),46.8%,44.4%,23.5%
CN1CCN(CCCNC(=O)c2c3c(n4ccccc24)C(=O)c2ncccc2C3=O)CC1,-24.3% (active),33.7%,-23.9% (active),25.8%,-60.1% (active),14.9%,-43.4% (active),-25.5% (active),28.5%,-73% (active)
C/C(=C(\c1ccc(OCCCN(C)C)cc1)c1ccc(OC(=O)Cc2ccccc2)cc1)c1ccc(Cl)cc1,84.6%,100%,86.8%,78.9%,40.8%,51.8%,67.2%,63.3%,68.3%,50.6%
COC(=O)[C@@H](Cc1c[nH]c2ccccc12)NC(=O)[C@H](Cc1ccccc1)NCc1ccncc1,97.4%,94.1%,92.8%,93.7%,104%,91.5%,73.5%,83.9%,104%,107%
COc1ccc2c(c1)c(-c1nc(-c3cn(C)c4ccncc34)cs1)cn2C,92.2%,113%,95.7%,94.7%,-64.5% (active),81.8%,87.3%,2.44% (active),84.8%,92.6%
CCOC(=O)c1c(C)nc2c(c1N)C(=O)C(=O)N2CCc1ccc(OC)c(OC)c1,67%,74%,109%,58.9%,88.2%,81.8%,31.9%,66%,82.9%,99.3%
Cc1ccc2nc(/C=C/c3ccc(N(C)C)cc3)cc(C)c2c1,42.1%,64.8%,70.9%,32.4%,15.1%,25.7%,25.1%,52.3%,35.1%,23.5%
CCOC(=O)/C(=C/c1ccc([N+](=O)[O-])cc1)C(=O)c1ccccc1,48%,21.3%,73.5%,76.5%,55.2%,32.4%,-24.7% (active),71.5%,17.2%,4.21% (active)
Cc1ccc2c(n1)C[C@H](C(C)(C)O)CC[C@H]2C,103%,100%,98.5%,101%,108%,97.7%,94.3%,94.4%,97.9%,111%
